Screening results deposited in PubChem by National Center for Advancing Translational Sciences (NCATS).
HCV inhibitor: blocks hepatitis C virus | Potency, µM (highest dose often 41.8 µM), without a hit: at the highest dose activity change, negative = inhibition, most hits filed as inhibitors | Huh7.5.1 HCVcc-Cre infection, luciferase reporter, 44 h | 340,000 compounds, 3.4% hits; active = well fitted inhibition curve with a large enough effect; inconclusive = small, poorly fitted or top-dose-only effect, or another doubt; inactive = no such curve, though single readings can be large or run the other way; note: potency is the fitted concentration of half-maximal effect
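1,000 cells/well; 4 h culture; + compound; + HCVcc-Cre (~0.5 moi); 44 h; luciferase substrate, RT 15 min; read 15 sec.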
FMDV inh: antivirals against foot and mouth disease virus; FMDV antiviral cell-based qHTS; Potency, µM (doses to about 57.9 µM), for inactives: at the top dose activity change, negative = inhibition, actives largely listed as inhibitors; 410,000 compounds, 1.2% hits; calls by dose curve; tested in HEK293T cells; note: read-out not given here; potency is the fitted concentration of half-maximal effect; nearly all actives have a fitted effect of over 45% in size
Lassa entry inh: inhibitors of Lassa virus binding or cell entry. Lassa virus pseudotype entry inhibition, cell reporter. Potency, µM (series often up to 37.9 µM), for inactives: top-dose activity change, negative = inhibition, actives largely listed as inhibitors. 300,000 compounds, 1.2% hits; calls by dose curve; tested in HEK293 cells; note: potency is the fitted concentration of half-maximal effect; nearly all actives have a fitted effect of over 50% in size
HCMV inh: blocks human cytomegalovirus replication | HFF cells, HCMV-luciferase reporter, 72 h; stronger effect = lower value | activity change, negative = inhibition, % at 57.5 µM | 410,000 compounds, 4.5% hits; in the data active = activity change below about -60%; inconclusive = no clear call, values can overlap the other calls; inactive = above about -39%
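Compounds were evaluated in HFFs infected with an HCMV luciferase reporter virus (MOI 1 PFU/cell). Luciferase in lysates collected 72 h post infection served as the replication measure.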
MARV entry inh: inhibitors of Marburg virus binding or cell entry; Marburg virus pseudotyped entry inhibition, cell reporter; Potency, µM (top dose mostly 37.8 µM), inactives show at the top dose activity change, negative = inhibition, hits mostly inhibitors; 300,000 compounds, 1.8% hits; calls by dose curve; tested in HEK293 cells; note: potency is the fitted concentration of half-maximal effect
* = called active by the depositor; ? = inconclusive; nt = not tested or not shown; + = active, no number; [ ] = dose if it differs, or a comment. Most compounds without a hit are left out; they make up all but 7.9% or so of the library. % is set by controls: 0 for no effect and ±100 for the full control effect.

SMILES	HCV inhibitor	FMDV inh	Lassa entry inh	HCMV inh	MARV entry inh
Cc1ccc(NC(=O)c2ccccc2NS(=O)(=O)c2ccc(F)cc2)cc1S(=O)(=O)N1CCCCC1	?	?	?	-98*	?
COc1ccc(C2=NN(C(=O)c3ccco3)C(c3cccs3)C2)cc1OC (stereo not given)	nt	8%	nt	62	nt
Cc1cccc(NC(=S)N(Cc2cccs2)Cc2cc3cc(C)ccc3[nH]c2=O)c1	11%	0%	-12%	-14	?
COc1cccc2cc(-c3nc(Nc4cccc(C)c4)sc3C)c(=O)oc12	nt	16%	13%[46.1 µM]	-13	nt
COc1cc(/C=C2\CC(C(C)(C)C)C/C(=C\c3cc(OC)c(OC)c(OC)c3)C2=O)cc(OC)c1OC (stereo not given)	2.5µM*	14µM*	nt	-98*	nt
COC(=O)Cc1c(C)c2ccc(OCC(=O)N3CCC(C)CC3)c(C)c2oc1=O	?	35µM*	-5%	-14	-26%
Cc1ccc(C)c(NC(=O)CSc2ncc3c(n2)-c2ccc(Cl)cc2N(C)S3(=O)=O)c1	nt	-25%	25%[46.1 µM]	42	nt
CC(=O)Oc1cccc2c1C(=O)c1c(OC(C)=O)cc(C(=O)O)cc1C2=O	7.1µM*	?	2%	-3	11%
CCOC(=O)c1c(C=O)c(C)n(Cc2ccccc2Cl)c1C	?	?	2%	-8	11%
Cc1ccccc1OCc1ccc(-c2nc(C#N)c(NCCCN(C)C)o2)o1	nt	-3%	1%[46.1 µM]	?	?
CCOc1ccc(C(=O)Nc2ccc3nn(-c4ccc(OC)c(Cl)c4)nc3c2)cc1	nt	-10%	7%[46.1 µM]	-3	nt
COc1ccccc1CNC(=O)C1CCN(Cc2nc(-c3ccc(Cl)cc3)oc2C)CC1	nt	nt	nt	0	nt
CC(/C=N/NC(=O)c1cc(-c2ccc(Cl)cc2)nc2ccccc12)=C\c1ccco1	?	-5%	?	-83*	?
CN1/C(=C\C(=O)COC(=O)c2ccc(O)cc2)C(C)(C)c2ccccc21	?	-28%	nt	-21	nt
CCc1c(C)nc2ncnn2c1Nc1ccc(C)cc1	2%	-24%	-1%	8	?
COc1ccccc1Nc1nc(NCc2ccco2)c2ccccc2n1	?	?	-20%	-99*	?
Oc1ccc(/C=N/Nc2nc(N3CCCC3)nc(N3CCCC3)n2)cc1O	-16%	-12%	?	-34	?
Cc1cc(C)cc(OCC(O)CN2CCN(C(=O)c3ccco3)CC2)c1 (stereo not given)	6%	-4%	0%[46.1 µM]	-37	1%[46.1 µM]
CCn1nc(C(=O)Nc2ccccc2N2CCCC2)c2ccccc2c1=O	10µM*	?	?	-17	?
O=c1[nH]c(Nc2nc3ccccc3o2)nc2c1CCCC2	-11%	nt	5.2µM*	-99*	6.5µM*
CC(=O)c1cccc(NC(=O)Nc2cccnc2)c1	1%	20%	4%	-77*	5%
Cc1ccc2[nH]c(C(=O)N/N=C/c3ccccc3O)c(C)c2c1	3.5µM*	82%	nt	-100*	nt
CC(=O)NC(=S)Nc1sc2c(c1C#N)CCCCC2	?	0%	?	8	?
COc1cc(CNCCN2CCOCC2)ccc1OCc1cccc(Cl)c1	8.9µM*	-11%	?	-16	?
O=C(CCCCCn1c(=S)[nH]c2ccc(N3CCOCC3)cc2c1=O)NCc1ccc(Cl)cc1	-19%	?	?	-75*	?
SMILES	HCV inhibitor	FMDV inh	Lassa entry inh	HCMV inh	MARV entry inh
O=c1c2ccccc2cnn1-c1nc2ccccc2[nH]1	9%	1.8µM*	0.33µM*	-92*	0.29µM*
CCOC(=O)Cn1c(=O)n(Cc2ccc(C)cc2)c(=O)c2cccnc21	0.79µM*	-21%	nt	0	nt
Cc1c(C(=O)NCc2ccc3c(c2)OCCO3)sc(=O)n1Cc1ccc(S(=O)(=O)N(C)C)cc1	nt	14µM*	nt	-37	nt
O=C1CC(/C=C/c2ccccc2)=Nc2ccccc2N1	-29%	60%	nt	-23	nt
COC(=O)c1c(OCc2ccccn2)cc(=O)n2c1CCN(Cc1cccc(C(F)(F)F)c1)CC2	nt	-15%	nt	nt	nt
COc1cc2c(cc1OC)[C@@H]1O[C@](CCCCN3C(=O)c4ccccc4C3=O)(C2)Oc2cc(C)n(Cc3ccccc3)c(=O)c21	nt	nt	nt	nt	-3%[14.2 µM]
